Shown are actives, neighbours in structure and some others; about 1.9% of the full set was active somewhere.
dFosB act: activators of mouse delta FosB homodimer. activation, % at 25 µM. purified delta FosB, TAMRA-CDK5 oligo fluorescence polarization; percent of positive-control signal above neutral wells. AID 493131. 0.99% of 340,000 active. P13346;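 active = mean activation above about 17%, with every replicate also reaching it, limit read from the data, passing the limit was not always enough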
Target sequence (P13346 whole entry, looked up): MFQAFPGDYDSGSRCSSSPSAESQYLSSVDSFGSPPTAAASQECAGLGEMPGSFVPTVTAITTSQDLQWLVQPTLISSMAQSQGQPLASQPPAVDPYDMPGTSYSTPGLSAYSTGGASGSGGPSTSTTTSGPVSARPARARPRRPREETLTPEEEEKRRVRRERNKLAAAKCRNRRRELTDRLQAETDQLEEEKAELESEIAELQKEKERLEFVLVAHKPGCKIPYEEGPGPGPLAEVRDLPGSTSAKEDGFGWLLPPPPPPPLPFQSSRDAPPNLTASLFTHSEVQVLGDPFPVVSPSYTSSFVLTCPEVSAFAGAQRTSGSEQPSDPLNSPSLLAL
14-3-3 Bad inh: disrupts binding of bovine 14-3-3 zeta to phospho-Bad peptide; P63103; TR-FRET 14-3-3zeta/Dy647-pBad peptide displacement, 1 h; inhibition, % at 21.7 µM; 0.71% of 220,000 active; AID 781;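 active = inhibition above about 70%, limit read from the data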;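 note: 0% = full 14-3-3 plus peptide FRET controls and 100% = background without 14-3-3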
Target sequence (P63103 whole entry, looked up): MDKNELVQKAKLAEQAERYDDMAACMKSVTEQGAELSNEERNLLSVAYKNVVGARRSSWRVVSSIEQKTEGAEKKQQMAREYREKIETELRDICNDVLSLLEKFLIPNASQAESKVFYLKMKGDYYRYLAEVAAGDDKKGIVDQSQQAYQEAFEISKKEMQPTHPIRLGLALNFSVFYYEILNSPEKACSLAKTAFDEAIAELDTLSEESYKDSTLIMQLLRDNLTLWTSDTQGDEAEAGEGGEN
HMGR II inh: blocks class II HMG-CoA reductase of Enterococcus faecalis; purified E. faecalis HMGR, NADPH absorbance 340 nm kinetic; 0.41% of 190,000 active; inhibition, % at 10 µM;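 active = inhibition above a set limit, the median over all tested compounds plus 3 SD, cut at about 9.5% in these data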;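 note: enzyme runs in reverse so mevalonate oxidation gives rising NADPH absorbance; 0% = complete reaction with DMSO and 100% = background rate lacking mevalonate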
NCF1 inh: blocks human p47phox regulatory protein of NADPH oxidases. P14598. p47phox/p22phox peptide binding, fluorescence polarization, 2 h. inhibition, % at 24.7 µM. 0.53% of 220,000 active;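 active = inhibition above about 30%, limit read from the data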;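 note: 0% = p47phox with labelled peptide and 100% = labelled peptide alone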
Numbers without * were called inactive; nt = no result given; [ ] = remark or other dose.

SMILES	dFosB act	14-3-3 Bad inh	HMGR II inh	NCF1 inh
Nc1nc(N2CCN(c3ccccc3)CC2)n[nH]1	6	72*	-4	-2
Cc1cccc(OCC(=O)NNC(=O)CCc2ccccc2)c1	1	1	53*	2
Nc1nc(C2CC(=O)OC23CCCCC3)cs1 (stereo not drawn)	6	-1	0	-2
COc1ccc(CN2C(=O)/C(=C/c3ccc(-c4ccc(Cl)c(C(=O)O)c4)o3)SC2=S)cc1	nt	77*	-2	-47
CCC(C)OC(=O)c1[nH]c2c(c1C)C(=O)CC(c1ccc(N(C)C)cc1)C2 (stereo not drawn)	29*	4	4	16
CCOC(=O)Cn1c(=O)c(-c2ccccc2NC)nc2ccccc21	-13	-7	-2	39*
CCOC(=O)c1ccc2ncc(C(=O)OCC)c(Nc3ccc(N4CCOCC4)cc3)c2c1	-14	-5	-3	-8
CN1/C(=C\C=O)C(C)(C)c2ccccc21	23*	-1	-1	-147
COc1ccc(Cn2cc3c(-c4ccc(F)cc4)nnc-3c3cc(OC)c(OC)cc32)cc1	34*	2	-5	-13
CC(=O)c1sc(NC(=O)C2CCN(c3ncnc4sc(C)c(C)c34)CC2)nc1-c1ccccc1	0	nt	nt	nt
C=C1[C@H]2O[C@H]2[C@@H](OC(C)=O)[C@@]2(C)[C@@H](OC(C)=O)C[C@@H](OC(C)=O)[C@@](C)(O)[C@@H]2[C@@H](OC(C)=O)[C@@]2(O)[C@@H](C)C(=O)O[C@H]2[C@H]1Cl	0	nt	nt	nt
Nc1nc(Nc2ccccc2)nc(NC2CCCCC2)c1[N+](=O)[O-]	73*	nt	nt	nt
CCc1ccc(NC(=O)CSc2nc(NS(=O)(=O)c3ccccc3)cc(=O)[nH]2)cc1	-1	0	10*	-19
O=C(Cc1cccc(C(F)(F)F)c1)Nc1ccc(S(=O)(=O)N2CCCC2)cc1	-10	nt	nt	nt
O=C(CN1C(=O)CC(c2ccccc2)S(=O)(=O)c2ccccc21)N1CCOCC1 (stereo not drawn)	nt	0	-2	-6
Cc1cc(C)n(CCC(=O)Nc2ccc3c(c2)OCCO3)n1	0	nt	nt	nt
CCOC(=O)C1C(=O)CC(=O)CC1CC(C)SCC (stereo not drawn)	-2	4	-1	79*
CCCCC(C(=O)NC1CCCC1)N(C(=O)c1snc(C(N)=O)c1N)c1ccc(OCC)cc1 (stereo not drawn)	-9	nt	nt	nt
O=C(CNC(=O)Cc1ccccc1)N=Nc1c(O)n(Cc2ccc3c(c2)OCO3)c2ccccc12	20*	21	1	2
CC(C)NC(=O)C(=O)NCCc1ccc(Cl)cc1	-4	3	-7	-1
COc1cc(NC(=O)Cc2ccccc2)ccc1NC(=O)c1ccco1	-1	-12	-4	-9
CCN1CCCC1CNC(=O)c1ccc2c(c1)NC(=O)/C(=C\c1ccc(C)cc1)S2 (stereo not drawn)	39*	nt	nt	nt
C=CCN1C(C(=O)c2ccccc2)=C(OC(=O)COc2ccccc2)c2ccccc2S1(=O)=O	-3	77*	-4	-13
CCN(CC)Cc1c(C(=O)N2CCc3ccccc3C2)nc2ccc(Cl)cn12	-2	-1	17*	-17
O=C(O)c1ccc(Nc2c3ccccc3nc3ccccc23)cc1	2	nt	nt	nt
SMILES	dFosB act	14-3-3 Bad inh	HMGR II inh	NCF1 inh
Cc1nn2c(C(F)(F)F)cc(-c3ccc(Cl)cc3)nc2c1C(=O)N1CCOCC1	-14	-2	17*	-3
CCc1ccc(NC(=O)CSc2nnc(-c3n[nH]c4ccccc34)n2-c2ccccc2)cc1	9	21	-5	-3
CCC(C(=O)OCC(=O)NC(=O)c1ccccc1)c1ccccc1 (stereo not drawn)	1	nt	nt	nt
CCn1c(=O)c(C(=O)NNC(=O)c2ccccc2)c(O)c2ccccc21	-3	nt	nt	nt
O=[N+]([O-])c1ccc(/C=C/C2=NN(c3ccccc3)C(c3ccco3)C2)cc1 (stereo not drawn)	-1	5	1	34*
COc1ccc(-c2nn[nH]n2)cc1OC	1	36	-7	11
COc1cc(/C=c2\sc3n(c2=O)CCCN=3)ccc1O	-2	69	-5	-3
COc1ccc(NC(=O)CSCC(=O)NCCc2ccccn2)cc1	-7	-1	-1	1
Cc1nn(Cc2ccccc2)c(C)c1C(=O)NCCN1C(=O)S/C(=C\c2ccccc2)C1=O	-5	19	-12	30*
Cc1c(CN(C)C)c2c(n1Cc1ccccc1)C(=O)c1ccc(Br)cc1-2	19*	-5	1	-22
CCN(CC)C(=O)c1cccc(NC(=O)CCc2nc3sc4c(c3c(=O)[nH]2)CCCC4)c1	-6	nt	nt	nt
CCC(=O)Nc1ccc(S(=O)(=O)NCCc2ccccc2)cc1	-1	-3	2	-1
COc1cccc(CNC(=O)C2CCN(S(=O)(=O)c3ccc(Br)s3)CC2)c1	-6	nt	nt	nt
O=C(CSc1nc2ccccc2c(=O)n1-c1ccccc1)N1CCc2ccccc21	13	31	-8	50*
CN(C(=O)CCN1C(=O)C(C)(C)Nc2ccccc21)c1ccccc1	-4	-11	36*	-2
CC(C)n1nnc2ccccc2c1=O	1	-2	3	-9
NC(=O)[C@H](Cc1cc2ccccc2s1)NC(=O)[C@@H]1CC2(CC(c3cccc(NC(=O)[C@@H]4CCC(=O)N4)c3)=NO2)CN1C(=O)/C=C/Sc1ccccc1 (stereo partly drawn)	-12	-7	3	-32
Cc1c(C)n(Cc2ccc(F)cc2)c2ccc(C(=O)N3CCN(c4ccccn4)CC3)cc12	27*	nt	nt	nt
COc1ccccc1NC(=O)Cn1c(O)c(N=NC(=O)c2ccccc2O)c2ccccc21	70*	79*	-8	30
O=c1c2ccccc2sn1-c1cc(S(=O)(=O)N2CCOCC2)ccc1N1CCOCC1	-11	74*	-1	74*
Cc1ccc(C(=O)OCCc2c(C)[nH]n(-c3ccccc3)c2=O)cc1	-2	-8	-4	102*
Cn1c(=O)c(C(=O)CN2CCCCCC2)c(N)n(Cc2ccccc2)c1=O	0	-8	0	-8
Cc1nn(CC(=O)NC2C(=O)N3C(C(=O)O)=C(CSc4nnnn4C)CSC23)cc1Br (stereo not drawn)	-12	3	-2	nt
CCOCCOC(=O)c1[nH]c2c(c1C)C(=O)CC(c1ccc(N(C)C)cc1)C2 (stereo not drawn)	0	6	1	-8
O=C(Cc1ccccc1)N[C@@H](Cc1ccccc1)c1nc2ccccc2[nH]1	-5	15	-5	-4
SMILES	dFosB act	14-3-3 Bad inh	HMGR II inh	NCF1 inh
Cc1ccc(-c2sc(-c3cccnc3)nc2CC(=O)O)cc1	1	75*	-2	-4
O=C(c1ccc(COc2ccccc2[N+](=O)[O-])o1)N1CCCCCC1	0	-15	12*	-7
O=C(Nc1cccc([N+](=O)[O-])c1)C1C2CC/C=C\CCC21 (stereo not drawn)	6	-3	nt	138*
Cc1nnc(NC(=O)CC(NC(=O)C(F)(F)F)c2ccccc2)s1 (stereo not drawn)	0	-3	2	-11
C/C(=N\NC(N)=O)c1cccc(Cl)c1	1	75*[fluorescence artefact?]	-3	-4
Cc1cccc(NC(=S)NC(=O)c2ccco2)c1C	1	nt	nt	nt
